From PubChem BioAssay
SW480 rereplic = inducers of DNA re-replication in SW480 colon cancer cells; SW480 DNA re-replication, Hoechst DNA content imaging, 48 h; AID 624297; 340,000 compounds, 1.8% hits; Potency, µM (series often up to 46.1 µM), hits mostly activators; further: nearly all actives have a fitted effect of over 55% in size
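DNA re-replication was detected as more nuclei of elevated Hoechst intensity after 48 hr exposure to compound (23 nL pinned per well of 250 cells).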
DRD3 agonist = activates the human D3 dopamine receptor; P35462; 410,000 compounds, 0.58% hits; max activation, %; D3R DiscoveRx beta-arrestin cells, luminescence, 90 min; AID 652048; in the data active means max activation above about 30%
Target sequence (P35462 whole entry, looked up): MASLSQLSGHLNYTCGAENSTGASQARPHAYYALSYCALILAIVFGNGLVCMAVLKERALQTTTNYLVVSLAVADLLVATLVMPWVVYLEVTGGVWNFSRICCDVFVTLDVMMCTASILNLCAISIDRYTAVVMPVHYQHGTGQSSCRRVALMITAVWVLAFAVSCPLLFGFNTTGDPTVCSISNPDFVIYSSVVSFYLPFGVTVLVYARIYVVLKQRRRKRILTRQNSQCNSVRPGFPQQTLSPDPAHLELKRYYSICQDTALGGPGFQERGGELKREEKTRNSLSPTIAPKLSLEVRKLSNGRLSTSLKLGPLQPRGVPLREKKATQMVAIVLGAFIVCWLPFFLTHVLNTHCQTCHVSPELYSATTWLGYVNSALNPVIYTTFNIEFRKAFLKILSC
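Cells at 1500/well, incubated overnight, then treated with pinned compounds (dopamine as control) for 90 min at 37 degrees C. DiscoveRx reagent added for 30 - 60 minutes at room temperature; luminescence read.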
KB-3-1 cytotox = KB-3-1 parental cell cytotoxicity | KB-3-1 viability, CellTiter-Glo ATP luminescence, 72 h | Potency, µM (titrated, usually from 46.1 µM), actives largely listed as cytotoxic | 400,000 compounds, 1.4% hits; further: nearly all actives have a fitted effect of over 60% in size
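Screening of KB-3-1 cells (DMEM, 10% FBS, phenol-red free) ran from lowest to highest compound concentration; after 72 h at 37 °C viability was read luminescently and curves fitted.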
D3 antag = blocks the human D3 dopamine receptor; 360,000 compounds, 2.5% hits; AID 652054; D3R cells, DiscoveRx beta-arrestin luminescence, antagonist mode; stronger effect = lower value; P35462; max response, negative = inhibition, %; in the data active means max response below about -50%; inconclusive means no clear call, values can overlap the other calls
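Cells plated overnight at 1500 cells/well, then exposed to library compounds with dopamine controls for 90 minutes at 37 degrees C. DiscoveRx reagent added for 30–60 minutes at room temperature; luminescence read, quantitative HTS format.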
KB-V1 MDR tox = KB-V1 MDR subline cytotoxicity. KB-V1 MDR cells viability, CellTiter-Glo, 72 h. Potency, µM (top dose mostly 46.1 µM), hits mostly cytotoxic. 400,000 compounds, 3.4% hits. AID 1347076; further: nearly all actives have a fitted effect of over 60% in size
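Cytotoxicity via CellTiter-Glo luminescence after 72 h compound exposure at 37 degrees C. Cells: drug-selected KB-V1 line, DMEM phenol-red free plus 10% FBS. Compounds tested at multiple concentrations; normalized data fitted to concentration-effect curves.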
MCF10A rereplic = DNA re-replication induction in MCF 10a cells. MCF 10A DNA re-replication, Hoechst nuclear intensity, 48 h. Potency, µM (titrated, usually from 46.1 µM), most hits filed as activators. 350,000 compounds, 2.9% hits; further: nearly all actives have a fitted effect of over 50% in size
Large screens that a line does not name were inactive. A selection: hits, their analogues and other compounds. The true share with any hit is near 8.9%. Unless noted, the call rests on the fitted dose curve; in most records, active means well fitted curve in the direction sought with a large enough effect; inconclusive means small, poorly fitted or top-dose-only effect, or another doubt; inactive means no such curve, though single readings can be large; an effect the other way counts as inactive or inconclusive.

CC[C@]1(c2ccccc2OC)ON(c2ccccc2C(F)(F)F)C1=O	SW480 rereplic inconclusive, KB-3-1 cytotox 23µM, KB-V1 MDR tox inconclusive, MCF10A rereplic inconclusive
Cc1c2cnn(-c3ccccc3)c(=O)c2c(C)n1C(C)C(=O)Nc1ccccc1C(F)(F)F (stereo unspecified)	none (no result: SW480 rereplic, D3 antag, MCF10A rereplic)
O=C(NCCCN1CCN(c2ccccc2)CC1)Nc1ccccc1C(F)(F)F	DRD3 agonist 30, D3 antag inconclusive
C=CCOC(=O)c1[nH]c2c(c1C)C(=O)CC(c1ccco1)C2 (stereo unspecified)	SW480 rereplic 0.184µM, KB-3-1 cytotox inconclusive, KB-V1 MDR tox inconclusive, MCF10A rereplic inconclusive
COc1ccc(Br)c(C(=O)Nc2cc3c(cc2N2CCCCC2)n(C)c(=O)c(=O)n3C)c1	none (no result: SW480 rereplic, D3 antag, MCF10A rereplic)
CCC(=O)Nc1cccc(C(=O)/C=C/c2ccccc2)c1	SW480 rereplic inconclusive, KB-3-1 cytotox inconclusive, MCF10A rereplic 8.2µM
Cc1noc(C)c1C(=O)OCC(=O)Nc1cccc(F)c1	KB-3-1 cytotox inconclusive, D3 antag -62 (no result: SW480 rereplic, MCF10A rereplic)
CCC(C)c1ccccc1OCC(=O)Nc1ccc(S(=O)(=O)Nc2cc(C)on2)cc1 (stereo unspecified)	none (no result: SW480 rereplic, D3 antag, MCF10A rereplic)
CC1CCCN(CCOc2ccc(Br)cc2)C1 (stereo unspecified)	D3 antag -99, MCF10A rereplic inconclusive
Cc1ccn2c(Nc3ccccc3)c(-c3ccccn3)nc2c1	SW480 rereplic inconclusive, KB-3-1 cytotox inconclusive, D3 antag -74, KB-V1 MDR tox inconclusive, MCF10A rereplic 16µM
C=CCn1c(NS(=O)(=O)c2ccccc2)c(S(=O)(=O)c2ccc(C)cc2)c2nc3ccccc3nc21	SW480 rereplic inconclusive, KB-3-1 cytotox inconclusive, KB-V1 MDR tox 13µM, MCF10A rereplic 15µM
CCc1ccccc1NC(=S)/N=C(\N)Nc1nc(C)c2cc(C)ccc2n1	SW480 rereplic 21µM, KB-3-1 cytotox inconclusive, KB-V1 MDR tox 6.5µM, MCF10A rereplic inconclusive
Cc1ccc(CNC(=O)C2CCCN(c3nnc(-n4c(C)ccc4C)s3)C2)cc1 (stereo unspecified)	none (no result: SW480 rereplic, KB-3-1 cytotox, D3 antag, KB-V1 MDR tox, MCF10A rereplic)
CCn1c(=O)c2cc(C(=O)NCc3ccc(F)cc3Cl)sc2c2ccccc21	none (no result: SW480 rereplic, D3 antag, MCF10A rereplic)
CCCCc1nn2c(=O)cc(COC(=O)C3CCCCC3)nc2s1	none (no result: SW480 rereplic, D3 antag, MCF10A rereplic)
Cc1ccc(S(=O)(=O)NCc2cn3c(C)csc3n2)cc1	none
O=C(O)CCCCCN1C(=O)c2ccc(C(=O)O)cc2C1=O	MCF10A rereplic 15µM
CN1CCN(c2ccc(CNS(=O)(=O)c3ccc(F)cc3Cl)cc2)CC1	none
CCOc1cccc2sc(NC(=O)c3ccc(S(=O)(=O)N4CCCCC4C)cc3)nc12 (stereo unspecified)	none (no result: SW480 rereplic, KB-3-1 cytotox, D3 antag, KB-V1 MDR tox, MCF10A rereplic)
O=S(=O)(c1ccccc1)c1cnc(-c2cccnc2)nc1-c1ccc(Cl)cc1Cl	KB-3-1 cytotox inconclusive
COC(=O)Nc1ccc(S(=O)(=O)Nc2cccc3ccccc23)cc1	SW480 rereplic inconclusive, KB-3-1 cytotox inconclusive, KB-V1 MDR tox 14.6µM
O=C(COc1ccccc1Cl)Nc1ccc2[nH]c(=O)[nH]c2c1	KB-3-1 cytotox 1.5µM, D3 antag -61, KB-V1 MDR tox 0.52µM
COc1ccccc1OCCSc1nc(N)cc(N)n1	none
CS(=O)(=O)N(CC(=O)Nc1cccc([N+](=O)[O-])c1)c1ccccc1	none
N=c1c(C(=O)NCc2ccc(F)cc2)cc2c(=O)n3ccccc3nc2n1CC1CCCO1 (stereo unspecified)	SW480 rereplic 2.9µM, MCF10A rereplic inconclusive
O=C(CSc1nnc(-c2ccc(Cl)cc2)n1CC1CCCO1)NC1CCS(=O)(=O)C1 (stereo unspecified)	SW480 rereplic inconclusive, MCF10A rereplic 1.16µM
O=C(CN1C(=O)C(=O)N(Cc2ccco2)C1=O)Nc1ccccc1	KB-V1 MDR tox inconclusive
O=C(NC1CCCCC1)c1c(O)nc2sccn2c1=O	KB-3-1 cytotox inconclusive, KB-V1 MDR tox inconclusive
CCOC(=O)C1CCN(C/C=C/c2ccccc2[N+](=O)[O-])CC1	D3 antag -56
CN(Cc1ccccc1)CC(O)COc1ccc(CNCCc2cccnc2)cc1 (stereo unspecified)	none
CCOc1ccc(OCC)c(NC(=O)CN(C)S(=O)(=O)c2ccc3nc(C)sc3c2)c1	KB-V1 MDR tox inconclusive, MCF10A rereplic 21µM
CC(=O)c1cc2c(cc1NS(=O)(=O)c1ccc(C)cc1)OCCO2	SW480 rereplic inconclusive, KB-V1 MDR tox 16.4µM, MCF10A rereplic 14.6µM
COc1cc2c3c(c1)C(C)CC(C)(C)N3C(=O)C2=O (stereo unspecified)	SW480 rereplic inconclusive, KB-V1 MDR tox inconclusive, MCF10A rereplic inconclusive
